Drawing on ChEMBL document CHEMBL2218924, “A broad activity screen in support of a chemogenomic map for kinase signalling research and drug discovery” (Biochem J, 2013), this text covers residual activity for one compound.

In assay [1] the target is Tyrosine-protein kinase SYK (Homo sapiens) (UniProt P43405). As to conditions: at 10 µM.
For assay [2], the target named is T1, Mitogen-activated protein kinase kinase kinase 7 (Homo sapiens) (UniProt O43318).
T1 sequence (whole entry): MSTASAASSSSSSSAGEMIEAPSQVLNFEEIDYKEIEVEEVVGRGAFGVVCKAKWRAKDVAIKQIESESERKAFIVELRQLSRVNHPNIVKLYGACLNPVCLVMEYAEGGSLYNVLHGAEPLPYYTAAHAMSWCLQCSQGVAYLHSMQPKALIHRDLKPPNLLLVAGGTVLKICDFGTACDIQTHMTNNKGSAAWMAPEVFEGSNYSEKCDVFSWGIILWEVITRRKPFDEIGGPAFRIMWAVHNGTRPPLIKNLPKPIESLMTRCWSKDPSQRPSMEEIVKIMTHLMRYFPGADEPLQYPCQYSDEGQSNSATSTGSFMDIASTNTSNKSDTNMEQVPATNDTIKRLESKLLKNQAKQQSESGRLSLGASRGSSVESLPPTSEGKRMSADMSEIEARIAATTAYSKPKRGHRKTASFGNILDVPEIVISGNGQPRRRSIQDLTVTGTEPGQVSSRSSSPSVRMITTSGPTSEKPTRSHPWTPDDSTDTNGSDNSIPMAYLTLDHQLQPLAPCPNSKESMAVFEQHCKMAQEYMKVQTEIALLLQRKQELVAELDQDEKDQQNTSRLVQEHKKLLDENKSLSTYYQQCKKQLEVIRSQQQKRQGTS
Conditions: at 1 µM.

Assay [3] addresses T1, Mitogen-activated protein kinase kinase kinase 7 (Homo sapiens). As to conditions: at 10 µM.
Assay [4] concerns the target T2, Serine/threonine-protein kinase TAO1 (Homo sapiens) (UniProt Q7L7X3).
T2 sequence (whole entry): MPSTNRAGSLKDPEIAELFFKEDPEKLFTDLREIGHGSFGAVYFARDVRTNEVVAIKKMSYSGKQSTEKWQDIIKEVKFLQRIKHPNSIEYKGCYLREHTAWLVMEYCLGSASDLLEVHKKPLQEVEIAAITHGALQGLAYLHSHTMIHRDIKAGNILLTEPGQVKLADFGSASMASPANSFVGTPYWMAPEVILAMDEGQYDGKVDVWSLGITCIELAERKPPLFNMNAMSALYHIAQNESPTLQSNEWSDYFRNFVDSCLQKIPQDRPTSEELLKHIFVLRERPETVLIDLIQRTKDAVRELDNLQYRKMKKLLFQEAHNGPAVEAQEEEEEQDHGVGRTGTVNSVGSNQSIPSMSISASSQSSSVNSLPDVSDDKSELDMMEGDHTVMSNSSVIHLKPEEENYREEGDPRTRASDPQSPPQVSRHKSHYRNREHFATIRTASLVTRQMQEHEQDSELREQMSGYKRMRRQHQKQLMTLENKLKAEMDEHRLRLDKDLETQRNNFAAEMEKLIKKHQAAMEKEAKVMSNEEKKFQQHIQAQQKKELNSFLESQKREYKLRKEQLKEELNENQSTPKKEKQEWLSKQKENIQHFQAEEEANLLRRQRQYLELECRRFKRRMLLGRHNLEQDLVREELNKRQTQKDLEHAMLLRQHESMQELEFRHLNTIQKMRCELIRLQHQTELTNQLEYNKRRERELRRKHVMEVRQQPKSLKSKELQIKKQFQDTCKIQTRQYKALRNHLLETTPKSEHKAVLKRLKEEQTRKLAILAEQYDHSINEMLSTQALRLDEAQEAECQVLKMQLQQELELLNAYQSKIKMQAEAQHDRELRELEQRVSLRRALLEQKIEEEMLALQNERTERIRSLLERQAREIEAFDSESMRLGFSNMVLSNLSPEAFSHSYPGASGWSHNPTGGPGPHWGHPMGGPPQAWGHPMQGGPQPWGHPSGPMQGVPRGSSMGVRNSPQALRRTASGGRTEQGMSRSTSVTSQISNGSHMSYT
As to conditions: at 1 µM.

Assay [5] has as its target T2, Serine/threonine-protein kinase TAO1 (Homo sapiens). As to conditions: at 10 µM.
The target of assay [6] is T3, Serine/threonine-protein kinase TAO2 (Homo sapiens) (UniProt Q9UL54).
T3 sequence (whole entry): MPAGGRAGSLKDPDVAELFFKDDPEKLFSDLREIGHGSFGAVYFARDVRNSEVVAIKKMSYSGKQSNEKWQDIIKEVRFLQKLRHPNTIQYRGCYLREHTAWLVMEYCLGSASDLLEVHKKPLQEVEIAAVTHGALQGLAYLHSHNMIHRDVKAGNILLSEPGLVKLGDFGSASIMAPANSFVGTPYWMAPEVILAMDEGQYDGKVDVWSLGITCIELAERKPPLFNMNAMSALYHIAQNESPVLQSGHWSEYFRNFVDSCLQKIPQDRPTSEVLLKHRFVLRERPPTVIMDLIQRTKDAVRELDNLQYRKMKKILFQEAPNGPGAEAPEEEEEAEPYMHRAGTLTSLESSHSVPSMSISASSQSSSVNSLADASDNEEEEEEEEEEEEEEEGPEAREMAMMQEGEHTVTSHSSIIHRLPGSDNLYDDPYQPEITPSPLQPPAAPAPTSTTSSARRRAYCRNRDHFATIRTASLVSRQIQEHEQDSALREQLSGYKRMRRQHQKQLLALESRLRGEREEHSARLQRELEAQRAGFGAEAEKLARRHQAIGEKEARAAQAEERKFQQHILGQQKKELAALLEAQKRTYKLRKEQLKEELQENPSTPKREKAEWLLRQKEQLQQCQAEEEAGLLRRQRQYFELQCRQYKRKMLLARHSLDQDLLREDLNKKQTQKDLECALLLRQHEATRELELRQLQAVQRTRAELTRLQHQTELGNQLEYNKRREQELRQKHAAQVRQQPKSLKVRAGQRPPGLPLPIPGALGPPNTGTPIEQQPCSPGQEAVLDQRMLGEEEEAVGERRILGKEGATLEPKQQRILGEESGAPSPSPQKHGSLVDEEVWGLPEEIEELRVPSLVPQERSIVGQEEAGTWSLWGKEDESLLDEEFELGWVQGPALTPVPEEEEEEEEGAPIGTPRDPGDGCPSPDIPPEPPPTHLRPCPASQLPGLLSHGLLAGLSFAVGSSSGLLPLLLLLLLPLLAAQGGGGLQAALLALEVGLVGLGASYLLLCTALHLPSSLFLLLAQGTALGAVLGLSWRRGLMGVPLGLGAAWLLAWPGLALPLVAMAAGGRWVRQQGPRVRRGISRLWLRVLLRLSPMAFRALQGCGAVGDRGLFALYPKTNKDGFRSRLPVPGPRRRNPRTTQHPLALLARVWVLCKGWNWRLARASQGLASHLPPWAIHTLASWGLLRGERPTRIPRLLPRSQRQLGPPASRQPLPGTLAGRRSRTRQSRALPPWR
Conditions: at 1 µM.

Assay [7] has as its target T3, Serine/threonine-protein kinase TAO2 (Homo sapiens). Conditions: at 10 µM.
The target in assay [8] is T4, Serine/threonine-protein kinase TAO3 (Homo sapiens) (UniProt Q9H2K8).
T4 sequence (whole entry): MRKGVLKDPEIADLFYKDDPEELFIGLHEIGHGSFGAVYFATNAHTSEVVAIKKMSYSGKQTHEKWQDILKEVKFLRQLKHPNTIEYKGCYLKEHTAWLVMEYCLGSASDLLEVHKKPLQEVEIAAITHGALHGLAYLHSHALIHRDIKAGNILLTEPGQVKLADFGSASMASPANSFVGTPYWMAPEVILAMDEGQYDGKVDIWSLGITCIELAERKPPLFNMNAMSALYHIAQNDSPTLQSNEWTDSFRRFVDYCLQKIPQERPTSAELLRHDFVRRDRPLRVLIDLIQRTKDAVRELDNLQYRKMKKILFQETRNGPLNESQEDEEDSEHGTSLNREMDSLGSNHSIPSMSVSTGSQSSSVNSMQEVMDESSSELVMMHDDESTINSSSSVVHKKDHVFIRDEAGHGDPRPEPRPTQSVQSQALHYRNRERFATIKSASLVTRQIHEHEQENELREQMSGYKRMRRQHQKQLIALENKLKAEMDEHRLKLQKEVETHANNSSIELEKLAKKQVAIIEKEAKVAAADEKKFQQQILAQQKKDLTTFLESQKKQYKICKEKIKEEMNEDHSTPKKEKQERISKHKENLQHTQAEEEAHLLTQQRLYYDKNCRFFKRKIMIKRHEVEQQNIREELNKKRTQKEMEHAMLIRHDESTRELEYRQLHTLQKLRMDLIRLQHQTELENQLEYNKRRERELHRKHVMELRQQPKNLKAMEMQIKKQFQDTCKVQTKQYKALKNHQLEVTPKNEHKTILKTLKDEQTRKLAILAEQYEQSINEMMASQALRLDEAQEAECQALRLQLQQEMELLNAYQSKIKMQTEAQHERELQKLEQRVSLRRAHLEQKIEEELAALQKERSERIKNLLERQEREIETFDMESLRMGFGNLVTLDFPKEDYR
Conditions: at 1 µM.

The target in assay [9] is T4, Serine/threonine-protein kinase TAO3 (Homo sapiens). Conditions: at 10 µM.
Assay [10] has as its target T5, Serine/threonine-protein kinase TBK1 (Homo sapiens) (UniProt Q9UHD2).
T5 sequence (whole entry): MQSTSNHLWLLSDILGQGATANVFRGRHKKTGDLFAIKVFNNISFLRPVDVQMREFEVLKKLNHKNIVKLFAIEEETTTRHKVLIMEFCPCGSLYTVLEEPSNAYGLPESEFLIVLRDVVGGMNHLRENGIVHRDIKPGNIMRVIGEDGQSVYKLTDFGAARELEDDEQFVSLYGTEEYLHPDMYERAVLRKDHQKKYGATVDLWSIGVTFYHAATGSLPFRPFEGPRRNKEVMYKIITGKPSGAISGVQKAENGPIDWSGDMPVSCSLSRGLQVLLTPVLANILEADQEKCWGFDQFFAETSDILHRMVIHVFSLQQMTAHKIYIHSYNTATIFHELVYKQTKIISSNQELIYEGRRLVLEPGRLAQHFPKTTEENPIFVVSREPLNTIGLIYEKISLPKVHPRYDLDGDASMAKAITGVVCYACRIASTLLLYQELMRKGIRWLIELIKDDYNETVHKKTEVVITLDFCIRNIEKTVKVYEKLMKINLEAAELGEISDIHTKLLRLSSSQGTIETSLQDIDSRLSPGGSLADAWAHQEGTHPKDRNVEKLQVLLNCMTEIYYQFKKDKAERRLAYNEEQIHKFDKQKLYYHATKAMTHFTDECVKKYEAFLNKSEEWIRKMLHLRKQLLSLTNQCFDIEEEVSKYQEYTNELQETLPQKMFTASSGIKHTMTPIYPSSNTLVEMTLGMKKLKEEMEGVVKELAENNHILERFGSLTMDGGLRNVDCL
Conditions: at 1 µM.

The target in assay [11] is T5, Serine/threonine-protein kinase TBK1 (Homo sapiens). Conditions: at 10 µM.
Assay [12] deals with T6, TGF-beta receptor type-1 (Homo sapiens) (UniProt P36897).
T6 sequence (whole entry): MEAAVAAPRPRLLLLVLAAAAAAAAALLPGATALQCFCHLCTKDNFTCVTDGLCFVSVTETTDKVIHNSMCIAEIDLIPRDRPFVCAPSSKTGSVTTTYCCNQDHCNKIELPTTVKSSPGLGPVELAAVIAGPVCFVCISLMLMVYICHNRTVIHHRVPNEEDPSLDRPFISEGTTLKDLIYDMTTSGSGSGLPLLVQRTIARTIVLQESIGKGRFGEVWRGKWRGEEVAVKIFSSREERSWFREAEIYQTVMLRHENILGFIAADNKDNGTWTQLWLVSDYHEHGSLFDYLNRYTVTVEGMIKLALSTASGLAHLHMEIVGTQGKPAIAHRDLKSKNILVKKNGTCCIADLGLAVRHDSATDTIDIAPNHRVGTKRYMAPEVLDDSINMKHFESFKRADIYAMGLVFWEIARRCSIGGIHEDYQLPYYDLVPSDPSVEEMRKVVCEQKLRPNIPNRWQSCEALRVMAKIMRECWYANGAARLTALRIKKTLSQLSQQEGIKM
As to conditions: at 1 µM.

Assay [13] has as its target T6, TGF-beta receptor type-1 (Homo sapiens). As to conditions: at 10 µM.
In assay [14] the target is Insulin receptor (Homo sapiens) (UniProt P06213). Conditions: at 1 µM.
Chain of Insulin receptor (Homo sapiens) (P06213 28-758 limits assumed): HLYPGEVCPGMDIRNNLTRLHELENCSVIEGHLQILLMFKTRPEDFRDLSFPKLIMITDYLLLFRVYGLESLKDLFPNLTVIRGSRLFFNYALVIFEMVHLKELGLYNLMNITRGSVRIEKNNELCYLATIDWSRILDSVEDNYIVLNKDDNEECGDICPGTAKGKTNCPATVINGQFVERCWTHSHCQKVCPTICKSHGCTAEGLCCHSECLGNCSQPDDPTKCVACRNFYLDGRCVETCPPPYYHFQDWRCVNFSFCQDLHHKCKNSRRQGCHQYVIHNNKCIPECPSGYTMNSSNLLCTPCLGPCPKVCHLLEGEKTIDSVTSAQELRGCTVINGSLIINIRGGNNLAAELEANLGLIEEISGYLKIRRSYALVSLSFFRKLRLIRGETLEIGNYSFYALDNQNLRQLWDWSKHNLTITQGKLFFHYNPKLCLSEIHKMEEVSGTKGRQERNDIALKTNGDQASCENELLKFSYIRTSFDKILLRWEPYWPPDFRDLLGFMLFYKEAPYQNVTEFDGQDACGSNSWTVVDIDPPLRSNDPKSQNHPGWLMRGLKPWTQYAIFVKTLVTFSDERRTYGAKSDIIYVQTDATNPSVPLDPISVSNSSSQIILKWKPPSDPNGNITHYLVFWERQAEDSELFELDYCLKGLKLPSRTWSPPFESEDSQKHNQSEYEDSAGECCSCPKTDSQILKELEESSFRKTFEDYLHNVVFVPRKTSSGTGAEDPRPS
Chain of Insulin receptor (Homo sapiens) (P06213 763-1382 limits assumed): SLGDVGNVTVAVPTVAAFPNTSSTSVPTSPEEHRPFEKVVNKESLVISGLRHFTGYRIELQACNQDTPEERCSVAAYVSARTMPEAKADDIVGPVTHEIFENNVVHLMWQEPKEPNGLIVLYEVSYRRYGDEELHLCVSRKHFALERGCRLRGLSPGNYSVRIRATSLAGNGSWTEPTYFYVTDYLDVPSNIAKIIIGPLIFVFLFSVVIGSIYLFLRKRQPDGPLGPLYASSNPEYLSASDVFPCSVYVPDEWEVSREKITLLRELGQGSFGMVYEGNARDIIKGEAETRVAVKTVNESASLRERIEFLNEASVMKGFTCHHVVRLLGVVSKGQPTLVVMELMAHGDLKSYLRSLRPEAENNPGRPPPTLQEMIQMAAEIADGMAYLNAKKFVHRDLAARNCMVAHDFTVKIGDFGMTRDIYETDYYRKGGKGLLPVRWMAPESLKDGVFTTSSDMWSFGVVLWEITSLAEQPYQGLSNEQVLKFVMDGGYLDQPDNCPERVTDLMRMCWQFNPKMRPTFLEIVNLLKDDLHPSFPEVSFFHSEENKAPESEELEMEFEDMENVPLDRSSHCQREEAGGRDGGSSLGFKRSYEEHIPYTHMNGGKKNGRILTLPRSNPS

As for `N#CCCc1ccc2c(c1)-c1[nH]c3ccc([N+](=O)[O-])cc3c1CC(=O)N2`, the residual activity in assay [1] was 41%; in assay [2], 57%; in [3] it was 21%; in assay [4], 58%; in assay [5], 24%; in assay [6], 64%. Moreover, the residual activity in [7] was found to be 52%; in assay [8], 56%; in assay [9], 41%; in assay [10], 38%; in assay [11], 13%; in [12], 73%. Moreover, the figures for the residual activity in [13] and in assay [14] were 28% and 118%, respectively.
